High-throughput results: PubChem BioAssay, National Center for Advancing Translational Sciences (NCATS)
Most compounds without a hit are left out; they make up all but 0.51% or so of the library.
FMDV FLuc – antivirals against foot and mouth disease virus. FMDV antiviral cell assay, firefly luciferase signal. Potency, µM (doses to about 57.5 µM), inactives show at the highest dose activity change, negative = inhibition, usual class: inhibitors. 0.23% of 120,000 active; also: nearly all actives have a fitted effect of over 60% in size
FMDV Renilla – antivirals against foot and mouth disease virus replicon | FMDV replicon cells, Renilla luciferase signal | Potency, µM (top dose mostly 57.5 µM), inactives show at the top dose activity change, negative = inhibition, actives largely listed as inhibitors | 0.32% of 120,000 active; also: nearly all actives have a fitted effect of over 55% in size
* = called active by the depositor; u = inconclusive; [ ] = another dose, or the depositor's remark. Calls follow the shape of the full dose curve. % is scaled to controls: 0 for no effect and ±100 for the full control effect; potency is read from the fitted curve at half-maximal effect.

SMILES	FMDV FLuc	FMDV Renilla
CCOc1ccc(C=O)c2ccccc12	10µM*	4.5µM*
CC(=O)N1CCCc2ccc(NC(=O)c3ccc(OC(C)C)cc3)cc21	u	-4%
COc1ccc(-c2nc(CNS(=O)(=O)c3ccc(F)cc3)cs2)cc1	-5%	-5%
CCc1ccccc1Nc1nc(-c2c(C)nc3sccn23)cs1	-25%	u
Cc1cc(Sc2ccc(NC(=O)c3cccc(Cl)c3)cc2)c2ccccc2n1	-9%	u
Cc1nc(C)c(-c2ccc(SCC(=O)Nc3ccc(F)c(F)c3)nn2)s1	u	7.9µM*
O=C(C1CCC(CNS(=O)(=O)c2cccs2)CC1)N1CCN(c2ccc(Cl)cc2)CC1 (stereo unspecified)	u	4.5µM*
CCOC(=O)C1CCCN(S(=O)(=O)c2ccc3c(c2)CCCN3C(C)=O)C1 (stereo unspecified)	-32%	151%
CCc1c(C)sc(NC(=O)c2cccc(OC)c2)c1C#N	212%	6%
COc1cc(CN(C(=O)COc2ccc(C)cc2)c2ccccn2)cc(OC)c1OC	40%	34%
CN(C)CCCn1c(-c2ccc(COc3ccc(Br)cc3)o2)n[nH]c1=S	0%	10%
CCCCC(CC)CNC(=S)Nc1ccc(C)cc1C (stereo unspecified)	-19%	166%
CCCCCCNc1nc2c(c(=O)n(C)c(=O)n2C)n1CCC	u	20µM*
c1cncc(-c2nc(Sc3nnnn3C3CCCC3)c3ccccc3n2)c1	15%	-17%
O=S(=O)(/C(=C/c1ccc2ccccc2c1)c1nc2ccccc2[nH]1)c1ccccc1	35µM*	16µM*
CC(=O)c1ccccc1NC(=O)c1ccc2ccccc2n1	208%	9%
O=C(Nc1cccc(S(=O)(=O)N2CCCCC2)c1)c1ccc(OCc2cn3ccccc3n2)cc1	0%	0%
O=C(CSc1cnc2ccccc2n1)c1ccc2c(c1)OCCO2	13%	0%
Cn1c(=O)c2c(nc(NCCO)n2Cc2ccc(Cl)cc2)n(C)c1=O	13µM*	u
CC(OC(=O)c1ccc2c(c1)NC(=O)CS2)C(=O)c1ccccc1 (stereo unspecified)	84%	14%
COc1ccccc1CCNC(=O)Cn1ccc2cc(S(=O)(=O)N3CCCCC3)ccc21	-18%	28µM*
COc1ccc(C(C)=O)cc1COc1ccccc1C#N	21%	34%
COc1ccccc1-c1cc(=O)c2cc(NS(=O)(=O)c3ccc(C)cc3)ccc2o1	62%	221%
N#Cc1c(NC(=O)c2ccnn2C(F)F)sc2c1CCCCC2	u	5µM*
CC(Oc1ccccc1)C(=O)OCc1nc2ccsc2c(=O)[nH]1 (stereo unspecified)	0%	19%
SMILES	FMDV FLuc	FMDV Renilla
CCCCc1ccc(NC(=O)c2ccc3c(c2)CCN3S(=O)(=O)CC)cc1	8.9µM*	25µM*
COc1ccc(F)cc1C(=O)/C=C/c1ccc(C#N)cc1	0%	0%
CNC(=O)c1ccc(OCc2coc(-c3cccc(F)c3)n2)cc1	-22%	-39%
O=C(Nc1ccncc1)C1CCN(c2nc3ccccc3o2)CC1	u	16µM*
CC(=O)Nc1ccc(NC(=O)c2cc(-c3ccco3)nc3ccccc23)cc1	23%	10%
O=C1CCCc2c(O)cccc21	22%[11.5 µM]	-7%
O=C1C(c2ccccc2)=S=C2c3ccccc3C=CN12	17%	5%
CC(=O)c1cccc(OCC(O)COc2cc3sc(C)nc3c3sccc23)c1 (stereo unspecified)	-5%	-2%
COc1ccc(OCCn2cc(C(C)=O)c3ccccc32)cc1	25µM*	u
CN1CCN(c2oc(-c3cccc(Cl)c3)nc2C#N)CC1	0%	11%
Nc1nccnc1C(=O)NCc1cccnc1Oc1cccc(F)c1	5%	8%
COc1ccc(-c2noc(N3CCN(c4ccc(Cl)cc4)CC3)n2)cc1OC	-13%	-5%
Cc1cc(C)cc(Nc2cc(C(=O)NCCCN(C)C3CCCCC3)c3ccccc3n2)c1	-15%	-5%
Cc1ccccc1CC(=O)Nc1cccc2ncccc12	21%	9%
N#Cc1c(NC(=O)c2ccnn2C(F)F)sc2c1CCC2	u	3.2µM*
O=S(=O)(c1ccccc1)c1nc(-c2cccs2)oc1N1CCCCC1	3%	-8%
COc1ccc(NC(=O)COc2ccc(Cl)cc2)c2cccnc12	u	11µM*
Cc1nn(Cc2ccc(F)cc2)c(C)c1NC(=O)c1cc(-c2cccs2)on1	35µM*	u
Cn1c(=O)c2c(ncn2CC(=O)OCc2cccc3ccccc23)n(C)c1=O	9%	-3%
